This note sets out measurements from PubChem BioAssay AID1508621 (National Center for Advancing Translational Sciences (NCATS), 2021).

SMILES strings stand for the structures. Results filed as inconclusive are left out. Entries that show only a call come without a potency. Calls of active or inactive are those of the source. Calls come from the whole dose curve; as a rule, active = well fitted inhibition curve with a large enough effect; inconclusive = small, poorly fitted or top-dose-only effect; inactive = no such curve, though single readings can be large or run the other way.
Potency is the fitted concentration of half-maximal effect.

The nature of this experiment: Confirmatory qHTS for Identification of Small Molecule Inhibitors of Huntingtin Promoter Activity. Note: nearly all actives have a fitted effect of over 65% in size. The conditions noted are these: HEK293 HTT promoter firefly luciferase reporter, 24 h; series mostly up to 57.5 µM. An excerpt:
Assay Provider: Russell L. Margolis M.D.
Department Neurology, Johns Hopkins University School of Medicine, Baltimore, MD
Huntington's Disease (HD) is a neurodegenerative disorder caused by a CAG repeat expansion in exon 1 of huntingtin (HTT). While there are currently no disease-modifying treatments for HD, recent efforts have focused on development of nucleotide-based therapeutics to lower HTT expression. As an alternative to siRNA or oligonucleotide methods, we hypothesized that suppression of HTT expression might be accomplished by small molecules that either (1) directly decrease HTT expression by suppressing HTT promoter activity or (2) indirectly decrease HTT expression by increasing the promoter activity of HTT-AS, the gene antisense to HTT that appears to inhibit expression of HTT.
We developed and employed a high throughput screen for modifiers of HTT and HTT-AS promoter activity using luminescent reporter HEK293 cells; of the 52,041 compounds tested, we identified 898 replicable hits. We used a rigorous stepwise approach to assess compound toxicity and the capacity of the compounds to specifically lower huntingtin protein in 5 different cell lines, including HEK293 cells, HD lymphoblastoid cells, mouse primary neurons, HD iPSCs differentiated into cortical-like neurons, and HD hESCs. We found no compounds which were able to lower huntingtin without lowering cell viability in all assays, though the potential efficacy of a few compounds at non-toxic doses could not be excluded.
SEQUENCE No. (1, 2, 3, etc.); […] (e.g., Cells, Incubation, Reagent, etc.); VALUE and DESCRIPTION.
1; Reagent; 4 uL; 2,500 Hek293 luciferase reporter cells per wells
3; Compound; 23 nL; Control inhibitor / compound library
5; Reagent; 2.5 uL; Firefly Luc reagent; Dual-Glo Luciferase Reporter Assay System (Promega)
6; Time; 10 min; room temperature incubation
7; Detection; Luminescence; FLuc
NOTES (numbers refer to sequence above)
1; High-throughput screening, measuring luminescence from a Hek293 luciferase reporter, was performed in 1,536 well white-walled tissue-culture treated plates. 2,500 cells were plated in 4 uL of Opti-MEM per well using a Multidrop Combi Reagent Dispenser (ThermoFisher).
2; Assay plates were cultured for 24 hours.
3; Control inhibitor (PTC124; final concentration of 50 uM) and compound library (at final concentrations of 460 nM - 57.5 uM) were added to the assay plate using the Kalypsis Pintool Robotic System equipped with 1536 pinheads.
4; Cells were then incubated for 24 hours at 37C prior to luminescence measurements.
5; In all cases, luminescence was measured using the Dual-Glo Luciferase Reporter Assay System (Promega) following the manufacturer's instructions.
6; Room temperature incubation.
7; Luminescence signal was obtained using the PerkinElmer ViewLux plate reader. Results were normalized to vehicle control (0% activity) and zero RLU (-100% activity).
In general terms: In qHTS, concentration-response curves come from the screen itself.
For `CNC(=O)N1N=C(c2ccc(N)cc2)c2cc3c(cc2CC1C)OCO3` (stereo not drawn), the Potency result is “inactive”.

`CCN(CC)C(=O)N[C@@H]1C=C2c3cccc4[nH]cc(c34)C[C@@H]2N(C)C1`: the Potency result was “inactive”.

With `CC(C)(O)C=CC(=O)[C@](C)(O)[C@H]1[C@H](O)C[C@]2(C)[C@@H]3CC=C4[C@@H](C=C(O)C(=O)C4(C)C)[C@]3(C)C(=O)C[C@@]12C`, the Potency is 0.757 µM (active).

On to `Cc1ccccc1Cn1cccc(C(=O)Nc2nc3ccccc3s2)c1=O`, for which the Potency was 12 µM (active).

As to `COc1ccc(-n2c(/C=C\c3ccccc3F)nc3ccccc3c2=O)cc1OC`, the Potency entry is “inactive”.

As for `CC(C)N[C@@H]1CCn2c(=O)[nH]c3cccc(c32)[C@@H]1O`, the Potency entry is “inactive”.

Regarding `CCCCc1ccc(NC(=O)c2cccn(Cc3ccc(Cl)cc3)c2=O)cc1`, the Potency entry is “inactive”.

For the compound `Nc1c(C(=O)Nc2ccc(Cl)c(C(F)(F)F)c2)sc2nc3c(cc12)N1CCC3CC1`, the Potency was 12 µM (active).

Consider `Cc1ccc(-n2c(/C=C/c3ccc(Br)s3)nc3ccccc3c2=O)cc1`, for which the Potency result was “inactive”.

Turning to `O=C(N[C@H]1CN2CCC1CC2)c1ccc(Cl)cc1`, the Potency result is “inactive”.

As for `CCOc1ccc(NC(=O)c2cccn(Cc3cccc(Cl)c3)c2=O)cc1`, the Potency result is “inactive”.

Turning to `Cc1cccc(-n2c(/C=C\c3cccc(Br)c3)nc3ccccc3c2=O)c1`, the Potency entry is “inactive”.

Regarding `O=c1c2ccccc2nc(/C=C/c2cccc3ccccc23)n1-c1ccccc1Cl`, the Potency result was “inactive”.
